# Among all 360,000 compounds or so, about 2,100 (0.58%) were called active.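 Rule for the calls: active = inhibition above a per-plate cutoff, the mean of that plate's test compounds plus 3 SD (cut at about 27% in these data); inactive = the rest.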 The full list was thinned out, with actives kept by preference.
# Biological target: Muscarinic acetylcholine receptor M5 (Homo sapiens) (UniProt P08912)
# Assay: CHRM5 blockers of acetylcholine calcium response – CHO cells, Fluo-8 calcium fluorescence, primary screen (AID 624040);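 note: 0% = acetylcholine EC80 with DMSO and 100% = DMSO without agonist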
# Settings: CHO-hM5 cells, ACh EC80, at 3 µM, active compounds read high
# Chain of Muscarinic acetylcholine receptor M5 (Homo sapiens) (P08912 whole entry, looked up): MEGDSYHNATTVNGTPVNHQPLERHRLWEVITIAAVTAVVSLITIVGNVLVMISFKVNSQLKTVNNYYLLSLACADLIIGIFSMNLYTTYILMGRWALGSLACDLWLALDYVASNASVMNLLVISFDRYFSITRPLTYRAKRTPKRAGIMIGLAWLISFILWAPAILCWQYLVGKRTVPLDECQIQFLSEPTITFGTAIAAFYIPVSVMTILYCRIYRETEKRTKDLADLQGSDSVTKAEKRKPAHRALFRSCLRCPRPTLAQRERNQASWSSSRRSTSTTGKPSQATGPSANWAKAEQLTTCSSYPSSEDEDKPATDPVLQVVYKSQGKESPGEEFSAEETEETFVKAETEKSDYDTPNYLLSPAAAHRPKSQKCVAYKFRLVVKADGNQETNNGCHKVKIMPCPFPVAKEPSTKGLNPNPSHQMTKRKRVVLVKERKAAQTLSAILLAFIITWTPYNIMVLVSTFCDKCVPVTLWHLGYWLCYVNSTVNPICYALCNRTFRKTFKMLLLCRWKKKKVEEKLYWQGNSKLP
row,SMILES,inhibition
1,COc1ccc(CCNc2nc(C)cc(C)n2)cc1OC,1.9% (inactive)
2,CCS(=O)(=O)N1CCC(N2CCN(c3ccccc3)CC2)CC1,8.56% (inactive)
3,C=CCCN(Cc1ccccc1)S(=O)(=O)c1ccccc1Br,13.3% (inactive)
4,CCOc1ccc(C(=O)Nc2ccc(S(=O)(=O)Nc3cc(C)on3)cc2)cc1,7.9% (inactive)
5,COn1c(=O)c(=O)n(OC)c2ccccc21,6.69% (inactive)
6,CC(=O)c1ccc(S(=O)(=O)Nc2ccc(C(=O)NCC(c3ccccc3)N(C)C)cc2)cc1 (centres undefined),0.82% (inactive)
7,Cc1cccc(N2CCN(S(=O)(=O)c3ccc(-c4cc(C)no4)s3)CC2C)c1 (centres undefined),-1.63% (inactive)
8,CC(C)S(=O)(=O)c1csc(NC(=O)Nc2ccc(Cl)cc2)c1Cl,37.3% (active)
9,Cc1cc(N2CCCC2)ccc1NC(=O)COc1ccc(Cl)cc1,-1.18% (inactive)
10,C/C(=N\NC(=O)c1cccc([N+](=O)[O-])c1)c1cccnc1,0.74% (inactive)
11,N=c1n(Cc2ccc(Cl)cc2)c2ccccc2n1CC(O)c1ccco1 (centres undefined),2.61% (inactive)
12,COc1ccc(-n2nnc3c(=O)n(CC(=O)OCc4ccccc4)cnc32)cc1,4.49% (inactive)
13,COC(=O)c1c(-c2cccs2)csc1NC(=O)CSc1ncnc2sc(C)c(C)c12,-0.42% (inactive)
14,CCCCN(C(=O)C(CCSC)N1C(=O)c2ccccc2C1=O)c1c(N)n(CCC)c(=O)[nH]c1=O (centres undefined),-3.24% (inactive)
15,CN(C(=O)CN1CCN(c2cc(-c3ccc(OCc4ccccc4)cc3)ncn2)CC1)c1ccccc1,27.1% (active)
16,Cc1cccc2cc3c(N)c(C(=O)N4CCCc5ccccc54)sc3nc12,28.3% (active)
17,CCn1c(CNC(=O)c2cc(OC)c(OC)c(OC)c2)cc2cc(C)ccc21,48% (active)
18,CCCN(Cc1cc2cccc(C)c2[nH]c1=O)S(C)(=O)=O,-2.81% (inactive)
19,COc1ccccc1NS(=O)(=O)c1ccc(C)c(C(=O)NCC(c2ccco2)N(C)C)c1 (centres undefined),6.64% (inactive)
20,O=C(NCC(=O)N1CCC2(CC1)NCCc1[nH]cnc12)c1ccc(Br)cc1,-15.5% (inactive)

row,SMILES,inhibition
1,O=C(c1cncc(Br)c1)N1CCN(c2ccc([N+](=O)[O-])cc2)CC1,15.7% (inactive)
2,CCCCC(C(=O)NC(C)(C)C)N(Cc1ccccc1)C(=O)c1snc(C(N)=O)c1N (centres undefined),-2.14% (inactive)
3,CCOC(=O)C1=NN(c2ccc(Cl)cc2)/C(=C/C2=NCCc3cc(OC)c(OC)cc32)S1,-2.43% (inactive)
4,O=C(c1ccc(F)cc1)N1CCC(C(=O)N2CCN(S(=O)(=O)c3ccccc3Br)CC2)CC1,4.21% (inactive)
5,COc1cc(OC)cc(-c2c(C#Cc3ccsc3)c3cc(-c4ccc(OC)cc4F)ccc3n2C)c1,8.22% (inactive)
6,O=[N+]([O-])c1ccc(N2CCN(c3ccc(F)cc3)CC2)cn1,8.5% (inactive)
7,COc1ccccc1CNC(=O)c1ccc(Cl)c(S(=O)(=O)N2CCCC2)c1,-2.46% (inactive)
8,O=C(NC(=S)Nc1ccc(Cl)cc1Cl)C1CC1,6.51% (inactive)
9,CN1CCN(C(=O)N2c3ccccc3CCc3ccccc32)CC1,98.8% (active)
10,CC(=O)N1CCN(Cc2cc(=O)oc3cc(C)ccc23)CC1,-1.45% (inactive)
11,COCCn1c(SCC(=O)Nc2cc(OC)ccc2OC)nc2c(c1=O)SC(C)C2 (centres undefined),3.68% (inactive)
12,O=C(NNS(=O)(=O)c1ccc(Cl)cc1)C1CCN(Cc2ccccc2)CC1,40.5% (active)
13,Cc1cccc(NS(=O)(=O)c2ccc(C)c(C(=O)NCC(c3ccccc3)N(C)C)c2)c1 (centres undefined),5.12% (inactive)
14,COc1ccc(C(O)(C2CCCCC2)C(CN2CCCC2)c2ccccc2)cc1 (centres undefined),-3.7% (inactive)
15,COc1cccc(N(CC(=O)NCc2ccccc2)C(=O)CCC(=O)Nc2nccs2)c1,9.51% (inactive)
16,Cc1ccc(Cn2cc(CN3CC(N4CCN(C)CC4)CS3(=O)=O)nn2)cc1 (centres undefined),0.4% (inactive)
17,COc1ccc(C(CNC(=O)c2cccc(S(=O)(=O)Nc3ccc(Br)cc3)c2)N(C)C)cc1 (centres undefined),5.55% (inactive)
18,Cc1ccc(NC(=O)OCCNC(=O)c2ccncc2)cc1,50% (active)
19,CCOC(=O)C(CO)NC(=O)C1(NC(C)=O)CCCC1 (centres undefined),5.55% (inactive)
20,COc1ccc(CCNC(=O)CCC(=O)NC2CCCCC2)cc1OC,15.9% (inactive)

row,SMILES,inhibition
1,O=C(c1ccc(N2CCCC2=O)cc1)N1CCN(c2ccc(C(F)(F)F)cc2[N+](=O)[O-])CC1,29.3% (active)
2,Cc1onc(-c2ccccc2)c1-c1nnc(COC(=O)c2ccc(N(C)C)cc2)o1,66.8% (active)
3,COc1ccc(OC)c(C2N(c3ccccn3)C(=O)C3CCCN32)c1 (centres undefined),2.53% (inactive)
4,CCc1ccc(-c2cc(C)no2)cc1S(=O)(=O)NCCc1ccc(S(N)(=O)=O)cc1,-7.03% (inactive)
5,Cc1ccccc1NC(=O)Cc1nc(COC(=O)C(C)(C)Oc2ccc(Cl)cc2)cs1,0.92% (inactive)
6,COc1ccccc1OCCNC(=O)CCNC(=O)c1ccccc1Cl,17.2% (inactive)
7,CN(C)C(=O)c1ccc2c(c1)C1C3CCC(C3)C1C(c1ccccc1)N2 (centres undefined),-2.46% (inactive)
8,Cc1ccc(NC(=O)c2sccc2C)cc1[N+](=O)[O-],10.3% (inactive)
9,CSc1ccccc1OCc1cc(C(=O)N2C[C@H]3CC[C@H]2C3)no1,23.9% (inactive)
10,CCN1CCC2(CC1)N=C(c1ccc(F)cc1)C(=S)N2C(=O)c1ccc(C)cc1,69.5% (active)
11,CCC(C(=O)Nc1ccc(C(C)C)cc1)c1ccccc1 (centres undefined),19.2% (inactive)
12,O=C(COc1ccc(F)cc1Br)NCC1COc2ccccc2O1 (centres undefined),-3.52% (inactive)
13,CCCCCc1c(Cc2ccccc2)ncn1CCc1ccccc1OC,30.2% (active)
14,CCOC(=O)c1c(/N=C/C2C(=O)CC(C)(C)CC2=O)sc(C)c1C,-2.97% (inactive)
15,CC(C)(C)N(CC#CCC(O)(c1ccccc1)C1CCCC1)CCO (centres undefined),8.39% (inactive)
16,CSc1nccc(NC(=O)c2ccc(C(C)(C)C)cc2)n1,32.5% (active)
17,O=c1cc(CN2CCCCCCC2)c2c(ccc3ccccc32)o1,1.52% (inactive)
18,O=S(=O)(Nc1ccc(O)c2ccccc12)c1ccc(OC(F)(F)F)cc1,7.68% (inactive)
19,O=C(CNCCO)NC12CC3CC(CC(C3)C1)C2,-2.76% (inactive)
